Experimental data taken from PubChem BioAssay.
Activity calls are given as the source filed them. Unless noted, the rule behind the calls is not given here.

What was measured:
[1] = HepG2 liver cancer cell viability effects, profiling panel, resazurin fluorescence, 24 h, PK04 Diversity Set (AID 1172); settings: higher = more signal
[2] = basal S. cerevisiae growth modulation, no modifier, primary screen, OD600, strain BY4716, 24 h, basal condition (AID 1173); settings: OD600, 24 h, higher = more signal, called active from +8 up or from −8 down
[3] = MM1S myeloma cell viability, profiling panel, resazurin fluorescence, basal, 24 h, PK04 Diversity Set (AID 1174); settings: higher = more signal, called active from +8 up or from −8 down;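 note: MM1S multiple myeloma cell line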
[4] = molecular target: Dihydroorotate dehydrogenase (quinone), mitochondrial (Plasmodium falciparum (isolate 3D7)) (UniProt Q08210); test: PfDHODH enzyme inhibitors, primary screen, biochemical, C-terminal His tag, absorbance 600 nm (AID 1175); settings: DCIP absorbance 600 nm, higher = more signal, called active from +8 up or from −8 down;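 note: recombinant parasite enzyme with a five histidine tag at its C terminus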
Dihydroorotate dehydrogenase (quinone), mitochondrial (Plasmodium falciparum (isolate 3D7)), sequence (Q08210 whole entry, looked up): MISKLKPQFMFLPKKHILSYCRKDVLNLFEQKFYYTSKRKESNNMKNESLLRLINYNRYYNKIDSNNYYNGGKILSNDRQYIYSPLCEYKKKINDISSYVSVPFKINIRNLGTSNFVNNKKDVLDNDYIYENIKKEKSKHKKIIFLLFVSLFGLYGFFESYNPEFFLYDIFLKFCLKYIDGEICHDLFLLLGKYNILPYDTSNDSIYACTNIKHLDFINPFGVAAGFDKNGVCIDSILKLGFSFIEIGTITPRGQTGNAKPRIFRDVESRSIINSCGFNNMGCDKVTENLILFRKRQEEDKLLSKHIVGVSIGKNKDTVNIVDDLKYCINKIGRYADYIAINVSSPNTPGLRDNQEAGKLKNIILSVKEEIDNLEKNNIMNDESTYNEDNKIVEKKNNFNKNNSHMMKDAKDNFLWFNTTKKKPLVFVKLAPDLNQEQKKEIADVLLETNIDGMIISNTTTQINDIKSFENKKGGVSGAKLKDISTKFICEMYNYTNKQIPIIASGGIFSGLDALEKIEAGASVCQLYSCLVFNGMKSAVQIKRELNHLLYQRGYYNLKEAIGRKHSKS

[5] = P. aeruginosa biofilm formation inhibitors, primary screen, strain PAO1, LB-PBS medium, absorbance 600 nm (AID 1176); settings: P. aeruginosa PAO1 growth/biofilm, A600, 12 h; higher = more signal
[6] = S. cerevisiae RM11-1a growth modifiers, primary screen, strain RM11-1a, OD600, basal, 24 h (AID 1177); settings: OD600, 24 h, higher = more signal, called active from +8 up or from −8 down;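 note: cultures grown under basal conditions with no added stressor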
[7] = E. coli acrAB mutant growth effects, primary screen, E. coli filamentation inducers, strain DRC39, OD650, 24 h (AID 1178); settings: higher = more signal, called active from +8 up or from −8 down;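 note: growth measured as culture turbidity by optical density at 650 nm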
[8] = E. coli acrAB mutant growth effects, primary screen, E. coli filamentation inducers, strain DRC39, OD650, 48 h (AID 1179);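 note: screen aims at cell division blockers that make cells filament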; settings: E. coli DRC39 delta-acrAB growth, higher = more signal, called active from +8 up or from −8 down
[9] = RPMI8226 myeloma cell viability, profiling panel, resazurin fluorescence, basal, 24 h, PK04 Diversity Set (AID 1180); settings: higher = more signal;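 note: RPMI8826 multiple myeloma cell line at 5000 cells per well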
[10] = molecular target: E3 ubiquitin-protein ligase XIAP (Homo sapiens) (UniProt P98170); test: XIAP binders, primary screen, biophysical, small-molecule microarray, fluorescence 635 nm (AID 1181); settings: small-molecule microarray binding, higher = more signal;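 note: score merges 667 nm emission and signal to noise over triplicate slides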
E3 ubiquitin-protein ligase XIAP (Homo sapiens), sequence (P98170 whole entry, looked up): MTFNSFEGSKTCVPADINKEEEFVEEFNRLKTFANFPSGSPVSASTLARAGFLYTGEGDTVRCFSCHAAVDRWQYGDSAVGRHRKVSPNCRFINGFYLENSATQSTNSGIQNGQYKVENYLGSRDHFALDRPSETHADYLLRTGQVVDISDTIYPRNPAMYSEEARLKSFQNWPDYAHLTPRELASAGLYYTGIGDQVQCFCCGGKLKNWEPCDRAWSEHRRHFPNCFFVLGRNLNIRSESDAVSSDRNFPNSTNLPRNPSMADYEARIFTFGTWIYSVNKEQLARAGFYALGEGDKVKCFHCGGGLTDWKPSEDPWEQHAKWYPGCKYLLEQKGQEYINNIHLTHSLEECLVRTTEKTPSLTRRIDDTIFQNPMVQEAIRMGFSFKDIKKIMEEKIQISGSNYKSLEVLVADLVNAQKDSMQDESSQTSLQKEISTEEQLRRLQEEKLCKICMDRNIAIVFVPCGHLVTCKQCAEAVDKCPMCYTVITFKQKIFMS

[11] = system: XIP peptide (Xip251-270) binding; test: small-molecule binders of XIP peptide, primary screen, biochemical, small-molecule microarray, fluorescence 635/667 nm, 0.1 µg/mL protein (AID 1182); settings: fluorescent protein binding, 635 nm, higher = more signal, called active from +8 up or from −8 down
XIP peptide (Xip251-270) = test: small-molecule binders of XIP peptide, primary screen, biochemical, small-molecule microarray, fluorescence 635/667 nm, 0.5 µg/mL protein (AID 1183); settings: small-molecule microarray binding, fluorescence 635 nm; higher = more signal
[12] = Plasmodium falciparum growth inhibition, primary screen, strain 3D7, DAPI fluorescence, 100 nL (AID 1184);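 note: parasites grown inside human red blood cells in medium with human serum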; settings: P. falciparum 3D7 growth, 3 d, higher = more signal
[13] = molecular target: Homeobox protein Hox-A13 (Mus musculus) (UniProt Q62424); test: inhibitors of HoxA13-DNA binding, primary screen, biochemical, fluorescence polarization, labeled oligonucleotide (AID 1185); settings: 15 min, higher = more signal, called active from +8 up or from −8 down
Homeobox protein Hox-A13 (Mus musculus), sequence (Q62424 whole entry, looked up): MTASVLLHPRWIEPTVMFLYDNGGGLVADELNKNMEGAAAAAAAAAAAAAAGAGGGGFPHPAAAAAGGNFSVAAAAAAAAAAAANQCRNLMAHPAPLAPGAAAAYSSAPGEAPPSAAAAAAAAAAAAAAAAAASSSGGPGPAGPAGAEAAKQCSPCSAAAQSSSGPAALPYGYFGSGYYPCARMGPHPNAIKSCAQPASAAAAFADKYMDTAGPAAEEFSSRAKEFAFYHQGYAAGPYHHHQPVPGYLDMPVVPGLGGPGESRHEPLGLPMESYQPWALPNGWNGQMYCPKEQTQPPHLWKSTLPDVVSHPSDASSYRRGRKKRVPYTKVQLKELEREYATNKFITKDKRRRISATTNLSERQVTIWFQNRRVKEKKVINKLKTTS

[14] = inhibitors of hydroxyurea-induced Chk1 phosphorylation, primary screen, imaging, HeLa, phospho-Chk1 antibody, percent positive cells (AID 1186); settings: hydroxyurea-induced phospho-Chk1 immunofluorescence imaging, higher = more signal
[15] = inhibitors of hydroxyurea-induced Chk1 phosphorylation, primary screen, imaging, HeLa, phospho-Chk1 nuclear intensity (AID 1187); settings: hydroxyurea-induced phospho-Chk1 immunofluorescence imaging, higher = more signal

Structure (SMILES) | z-score [1] | z-score [2] | z-score [3] | composite z-score [4] | z-score [5] | z-score [6] | z-score [7] | z-score [8] | z-score [9] | composite z-score [10] | composite z-score [11] | composite z-score (XIP peptide (Xip251-270)) | z-score [12] | z-score [13] | z-score [14] | z-score [15]
O=C1O[C@H](Cc2ccccc2)[C@@H]2[C@H]3C=CCCC=C3CN2[C@H]1Cc1ccc(O)cc1 | 1.28 | -2.92 (inactive) | 0.303 (inactive) | -0.259 (inactive) | 0.118 (inactive) | -0.0533 (inactive) | 0.616 (inactive) | 0.746 (inactive) | -0.095 | 0.269 | 0.127 (inactive) | -0.61 | -0.947 | -9.53 (active) | 0.167 (inactive) | -0.122 (inactive)
O=C1C[C@@](C(=O)NC2CC2)(c2ccc([N+](=O)[O-])cc2)[C@@H](c2ccc(CO)cc2)N1C1CCCCC1 | 0.363 | -1.44 (inactive) | 1.23 (inactive) | -6.96 (inactive) | 1.46 (inactive) | -2.37 (inactive) | 0.0991 (inactive) | -0.0005 (inactive) | 1.48 | -0.0574 | 1.19 (inactive) | 0.662 | -1.39 | -3.19 (inactive) | -0.544 (inactive) | -0.979 (inactive)
CC(C)NC(=O)[C@@]1(C)c2ccccc2C(=O)N(Cc2ccccc2)[C@H]1c1ccc(CO)cc1 | 0.107 | -0.177 (inactive) | 0.782 (inactive) | -1.48 (inactive) | 0.5 (inactive) | -1.29 (inactive) | 0.4 (inactive) | 0.988 (inactive) | 0.453 | -0.287 | 0.0062 (inactive) | 0.875 | -0.321 | -2.37 (inactive) | -0.471 (inactive) | -0.429 (inactive)
OCCCC1=CC(c2ccc(CN3CCCC3)cc2)N(Cc2cccc(OC(F)(F)F)c2)CC1 (centres undefined) | -2.32 | -5.01 (inactive) | -6.82 (inactive) | -1.2 (inactive) | 0.318 (inactive) | 0.195 (inactive) | -1 (inactive) | -1.83 (inactive) | -5.61 | 0.215 | -0.113 (inactive) | -0.504 | -2.86 | -3.15 (inactive) | 0.86 (inactive) | 1.51 (inactive)
COC(=O)[C@@]1(Cc2ccc(OC)cc2)[C@H]2c3cc(C(=O)N(C)C)[nH]c3C[C@H]2CN1C(=O)c1ccccc1 | -0.576 | 0.304 (inactive) | -0.798 (inactive) | -0.309 (inactive) | -0.471 (inactive) | 0.68 (inactive) | -0.151 (inactive) | 0.192 (inactive) | -0.247 | -0.147 | 0.0849 (inactive) | -0.197 | -0.0305 | -2.93 (inactive) | -0.041 (inactive) | -0.309 (inactive)
CCOC(=O)c1cn(C[C@H](Cc2ccccc2)NC(=O)N[C@H](CO)CCc2oc(C(C)=O)c(C(=O)OC)c2C(=O)OC)nn1 | -0.756 | -2.76 (inactive) | 0.225 (inactive) | -3.55 (inactive) | -0.227 (inactive) | -0.669 (inactive) | -0.124 (inactive) | -0.356 (inactive) | -0.458 | -0.0835 | 0.534 (inactive) | 0.635 | -1.63 | -2.67 (inactive) | -0.107 (inactive) | 0.432 (inactive)
COCCOC(=O)N1C(=O)[C@@]2(c3cc(C#CCNC(N)=O)ccc31)[C@H](C(=O)Nc1nc3ccccc3s1)[C@H]1C(=O)O[C@H](c3ccccc3)[C@H](c3ccccc3)N1[C@@H]2c1ccccc1OCCO | 0.0277 | 0.21 (inactive) | -0.482 (inactive) | -0.845 (inactive) | 3.44 (inactive) | 2.32 (inactive) | 0.405 (inactive) | 1.14 (inactive) | -1.01 | -0.155 | 0.278 (inactive) | 0.634 | -1.78 | 2.01 (inactive) | -0.339 (inactive) | -0.644 (inactive)
COCC(=C=CC[C@H](O)c1ccccc1OCCO)C[C@H](O)COCc1ccccc1 | 0.0129 | -2.91 (inactive) | 0.442 (inactive) | -2.21 (inactive) | -0.566 (inactive) | -0.482 (inactive) | -0.348 (inactive) | -0.456 (inactive) | 0.623 | 0.151 | 0.195 (inactive) | 0.148 | -1.77 | -4.37 (inactive) | 0.141 (inactive) | 0.058 (inactive)
COCCOC(=O)N1C(=O)[C@@]2(c3cc(C#CCC(C(=O)OC)C(=O)OC)ccc31)[C@H](C(=O)Nc1nc3ccccc3s1)[C@H]1C(=O)O[C@H](c3ccccc3)[C@H](c3ccccc3)N1[C@@H]2c1ccc(O)cc1 | -0.218 | 0.945 (inactive) | -0.0585 (inactive) | 0.863 (inactive) | 0.678 (inactive) | 0.404 (inactive) | 0.378 (inactive) | -0.186 (inactive) | -0.577 | 0.286 | 0.224 (inactive) | 0.599 | -1.52 | -1.93 (inactive) | 0.119 (inactive) | 0.359 (inactive)
